# Source: PubChem BioAssay (NCATS)
# Records with an inconclusive call do not appear. Entries that show only a call come without a potency. A number with no mark means an inactive call. The source made the active and inactive calls. Unless noted, calls come from the whole dose curve; as a rule, active = well fitted curve in the direction sought with a large enough effect; inconclusive = small, poorly fitted or top-dose-only effect, or another doubt; inactive = no such curve, though single readings can be large; an effect the other way counts as inactive or inconclusive. Starred links: 1 amine or outer side, 2 acyl side, 3 side chain; linkers in the order of their positions; H or OH if unused. Positions of bridges follow the written chain, without caps; N, C: chain ends. Non-standard residues stand in square brackets, D forms with d. Residues, ends and D or L forms follow the SMILES beside them. Chains are numbered I, II in the order given. *: point of attachment. Actinocin(9to1) = Cc1c2oc3c(C)ccc(C(=O)[*:1])c3nc-2c(C(=O)[*:2])c(N)c1=O; NMeV = CN[CH](C(=O)O)C(C)C; Cbz = O=C(OCc1ccccc1)*; Sar = CNCC(=O)O
# Key:
# [1] = qHTS to identify inhibitors of the type 1 interferon - major histocompatibility complex class I in skeletal muscle: primary screen against the NCATS Pharmaceutical Collection (AID 1347407);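 note: luminescence of HiBiT knocked into endogenous HLA-B as interferon-induced MHC class I level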
# Method in brief: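 Immortalized human myoblasts (C25cl48) with HiBiT knocked into endogenous HLA-B*08:01 were stimulated with 4.0 ng/ml IFN-beta and treated with compounds ([…] top 46 uM) for 24 hrs at 37 C. HiBiT lytic luminescence read.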
# [2] = target: Protein phosphatase 1D (Homo sapiens) (UniProt O15297); test: RapidFire Mass Spectrometry qHTS Assay for Modulators of WT P53-Induced Phosphatase 1 (WIP1) (AID 1347424);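 note: amount of dephosphorylated VEPPL-S-QETFS peptide product formed by WIP1; series mostly up to about 63 µM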
# Method in brief: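 10 nM WIP1 + cpd, 1 h RT; + 2 uM VEPPL-pS-QETFS, 5 min RT; stop 0.5% formic acid; labelled product standard 1 uM; RapidFire MS. Buffer 50 mM Tris pH 7.5, 30 mM MgCl2, 1 mM TCEP.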
# [3] = target: Protein phosphatase 1D (Homo sapiens) (UniProt O15297); test: Rhodamine-PBP qHTS Assay for Modulators of WT P53-Induced Phosphatase 1 (WIP1) (AID 1347425)
# Method in brief: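 WIP1 (5 nM final) was preincubated with compound for 1 hour at room temperature. It then dephosphorylated 10 uM VEPPL-pS-QETFS peptide in Tris-HCl pH 7.5 with 30 mM MgCl2. Released Pi was detected by 10 uM Rh-PBP fluorescence (ex 525/em 598 nm) read at 1-min intervals for 11 min, as delta f1 - f0.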
# [4] = Primary qHTS for inhibitors of La Crosse Virus (LACV) - induced cell death in SH-SY5Y cells (AID 1508616);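 note: top concentration of the series differs between compounds; higher means more rescue of cells from virus-induced death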
# Method in brief: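 SH-SY5Y cells (6000/well) plated 24 h, then given compounds by pin transfer and LACV at 0.01 MOI for 6 days at 37C. Viability measured by ATPLite luminescence, normalized to infected DMSO and uninfected DMSO.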
# [5] = target: Calcium and integrin-binding protein 1 (Homo sapiens) (UniProt Q99828); test: Primary qHTS for Identification of Calcium Integrin Binding Protein 1 (CIB1) Competitor (AID 1508620);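 note: GST tagged CIB1 binding a fluorescein labelled alphaIIb integrin peptide tracer; top concentration of the series differs between compounds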
# Method in brief: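 CIB1-GST (1 uM final) and compound incubated 15 min at room temperature before adding FITC-alphaIIb peptide tracer (100 nM final). Competition for binding read by fluorescence polarization (ex 480, em 540) after another 15 min at room temperature.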
# [6] = Primary qHTS for small molecule stabilizers of the endoplasmic reticulum resident proteome: Secreted ER Calcium Modulated Protein (SERCaMP) assay (AID 1508630)
# Method in brief: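 GLuc-SERCaMP-expressing SH-SY5Y cells, pretreated 16 h with compound, are challenged with thapsigargin to empty ER calcium stores; after 4 h, coelenterazine is added directly to the medium and luminescence is imaged.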
# [7] = A High-Content qHTS Against Drug Library for the Identification of Small Molecules that Inhibit DYT1 Early Onset Primary Dystonia-Associated Cell Pathology (AID 1645839; calls by dose curve; note: series mostly up to about 46 µM)
# Method in brief: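 In this high-content image screen, delE TorsinA mislocalization in inducible Flp-In 293 cells is scored as %pathology, with cell count serving as the counterscreen. Compound exposure lasts 48 h under tetracycline induction in reduced-serum medium.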
# [8] = target: Cytochrome P450 2D6 (Homo sapiens) (UniProt P10635); test: Cytochrome P450 family 2 subfamily D member 6 (CYP2D6) small molecule antagonists: luciferase biochemical (cell-free) qHTS assay (AID 1645840; active = well fitted curve in the direction sought with a large enough effect in the repeat runs; an effect the other way counts as inactive or inconclusive; note: series mostly up to about 57 µM; nearly all actives have a fitted effect of over 55% in size)
# Method in brief: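 P450-Glo luminescent screen: recombinant CYP2D6 enzyme–proluciferin substrate mix preincubated with compound 10 min at room temperature, then NADPH regeneration added for 1 h at room temperature. Detection reagent added for 20 min; luciferin light read as relative luminescence units.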
# [9] = qHTS to identify inhibitors of the type 1 interferon - major histocompatibility complex class I in skeletal muscle: primary screen against the NCATS Mechanism Interrogation Plate v5.0 (MIPE) Libary (AID 1347411); note: nearly all actives have a fitted effect of over 65% in size; note: potency is the fitted concentration of half-maximal effect
# Method in brief: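 Immortalized human myoblasts (C25cl48) with HiBit knocked into endogenous HLA-B*08:01 were stimulated with 4 ng/ml IFN-beta and given compounds in 11-point 1:3 titration from 46 uM. After 24 h at 37 C, lytic HiBiT luminescence was read.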
# [10] = target: Calcium and integrin-binding protein 1 (Homo sapiens) (UniProt Q99828); test: Confirmatory qHTS for Identification of Calcium Integrin Binding Protein 1 (CIB1) Competitor (AID 1508617); note: nearly all actives have a fitted effect of over 65% in size
# Method in brief: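 FP competition: CIB1-GST (1 uM final) in 5 mM HEPES pH 7.4, 125 mM NaCl, 5 mM CaCl2, 0.01% Tween20 preincubated 15 min RT with compounds (up to 114 uM), then FITC-alphaIIb peptide (100 nM), 15 min RT; Ex 480/Em 540.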
# [11] = target: Cytochrome P450 2C9 (Homo sapiens) (UniProt P11712); test: Cytochrome P450 family 2 subfamily C member 9 (CYP2C9) small molecule antagonists: luciferase biochemical (cell-free) qHTS assay (AID 1645842; active = well fitted curve in the direction sought with a large enough effect in the repeat runs; an effect the other way counts as inactive or inconclusive; note: potency is the fitted concentration of half-maximal effect; nearly all actives have a fitted effect of over 55% in size)
# Method in brief: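 Luminescence, after 20 min with luciferin detection reagent, reflected CYP2C9 turnover during a 1 h NADPH-driven reaction at 37C. Enzyme-substrate mix contained 0.4% bovine serum albumin and was preincubated with compound 10 min at room temperature.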
# Sequence of Protein phosphatase 1D (Homo sapiens) (O15297 whole entry, looked up): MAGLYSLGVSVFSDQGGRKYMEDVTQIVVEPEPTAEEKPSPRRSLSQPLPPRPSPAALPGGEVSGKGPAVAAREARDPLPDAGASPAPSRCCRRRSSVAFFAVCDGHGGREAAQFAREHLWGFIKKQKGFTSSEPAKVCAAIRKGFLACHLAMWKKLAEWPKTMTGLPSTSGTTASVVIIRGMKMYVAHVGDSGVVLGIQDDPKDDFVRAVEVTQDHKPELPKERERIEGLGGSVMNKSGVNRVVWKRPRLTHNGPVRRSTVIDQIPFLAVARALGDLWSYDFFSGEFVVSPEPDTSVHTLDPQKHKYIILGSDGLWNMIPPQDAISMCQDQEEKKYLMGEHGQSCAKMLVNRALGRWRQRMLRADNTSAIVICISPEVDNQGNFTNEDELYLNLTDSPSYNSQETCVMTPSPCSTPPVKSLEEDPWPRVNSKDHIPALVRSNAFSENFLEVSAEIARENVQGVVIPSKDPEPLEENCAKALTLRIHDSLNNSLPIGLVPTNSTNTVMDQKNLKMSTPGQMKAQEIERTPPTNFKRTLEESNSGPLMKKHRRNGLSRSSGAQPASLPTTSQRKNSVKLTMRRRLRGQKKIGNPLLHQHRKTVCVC
# Sequence of Calcium and integrin-binding protein 1 (Homo sapiens) (Q99828 whole entry, looked up): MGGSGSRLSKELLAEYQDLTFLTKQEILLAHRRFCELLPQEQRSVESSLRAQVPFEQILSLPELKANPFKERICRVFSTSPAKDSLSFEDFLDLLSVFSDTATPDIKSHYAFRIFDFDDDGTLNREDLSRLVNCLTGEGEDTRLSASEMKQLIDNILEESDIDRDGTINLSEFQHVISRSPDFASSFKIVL
# Sequence of Cytochrome P450 2D6 (Homo sapiens) (P10635 whole entry, looked up): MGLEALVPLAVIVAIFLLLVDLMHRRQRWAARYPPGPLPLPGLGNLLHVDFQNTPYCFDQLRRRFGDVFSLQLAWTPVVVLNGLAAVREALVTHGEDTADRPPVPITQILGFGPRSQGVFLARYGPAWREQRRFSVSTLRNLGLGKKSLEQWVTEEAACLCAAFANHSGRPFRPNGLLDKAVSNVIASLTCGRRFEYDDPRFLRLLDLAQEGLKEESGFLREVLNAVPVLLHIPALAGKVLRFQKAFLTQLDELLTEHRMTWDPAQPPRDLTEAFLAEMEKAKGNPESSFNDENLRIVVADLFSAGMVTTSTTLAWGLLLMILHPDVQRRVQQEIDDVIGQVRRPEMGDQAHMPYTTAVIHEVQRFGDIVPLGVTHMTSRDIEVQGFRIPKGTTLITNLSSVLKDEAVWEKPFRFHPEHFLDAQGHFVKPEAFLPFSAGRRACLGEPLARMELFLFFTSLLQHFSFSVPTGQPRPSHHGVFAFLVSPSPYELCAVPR
# Sequence of Cytochrome P450 2C9 (Homo sapiens) (P11712 whole entry, looked up): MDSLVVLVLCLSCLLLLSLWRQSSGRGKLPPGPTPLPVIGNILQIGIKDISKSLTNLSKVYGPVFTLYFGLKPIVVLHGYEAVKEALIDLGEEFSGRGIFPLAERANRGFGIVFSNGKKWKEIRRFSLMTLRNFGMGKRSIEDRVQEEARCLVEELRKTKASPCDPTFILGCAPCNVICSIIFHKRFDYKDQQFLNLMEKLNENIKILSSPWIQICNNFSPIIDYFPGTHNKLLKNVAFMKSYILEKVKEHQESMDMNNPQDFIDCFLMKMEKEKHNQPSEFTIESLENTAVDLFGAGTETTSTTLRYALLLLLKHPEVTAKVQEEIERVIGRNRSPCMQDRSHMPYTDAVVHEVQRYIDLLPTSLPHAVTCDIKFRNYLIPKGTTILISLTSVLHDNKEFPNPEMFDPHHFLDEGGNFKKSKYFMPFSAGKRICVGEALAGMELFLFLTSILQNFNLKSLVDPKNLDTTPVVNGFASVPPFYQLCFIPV
compound,measurement,setting,value
CCn1c(=O)c2c(nc(C=Cc3ccc(OC)c(OC)c3)n2C)n(CC)c1=O,outcome,[1],inactive
same,Potency,[2],inactive
same,outcome,[3],inactive
same,outcome,[4],inactive
same,Potency,[5],inactive
same,outcome,[6],inactive
same,outcome,[7],inactive
same,Potency,[8],inactive
CN(C)CCN1C(=O)c2cccc3cc(N)cc(c23)C1=O,Potency,[9],10.4 µM (active)
same,Potency,[10],inactive
same,outcome,[6],inactive
CC1(C)O[C@@H]2C[C@H]3[C@@H]4CCC5=CC(=O)C=C[C@]5(C)[C@@H]4[C@@H](O)C[C@]3(C)[C@]2(C(=O)CO)O1,outcome,[1],inactive
same,Potency,[2],inactive
same,outcome,[3],inactive
same,outcome,[4],inactive
same,Potency,[5],inactive
same,outcome,[6],inactive
same,outcome,[7],inactive
same,Potency,[8],inactive
O=C(Nc1nnc(-c2ccco2)o1)c1cc(-c2ccccc2)nc2ccccc12,Potency,[9],inactive
same,Potency,[5],inactive
same,outcome,[6],inactive
CCCCCCCN(CC)CCCC(O)c1ccc(NS(C)(=O)=O)cc1 (stereo unspecified),Potency,[9],inactive
same,Potency,[5],inactive
"Cc1c2oc3c(C)ccc(C(=O)NC4C(=O)NC(C(C)C)C(=O)N5CCCC5C(=O)N(C)CC(=O)N(C)C(C(C)C)C(=O)OC4C)c3nc-2c(C(=O)NC2C(=O)NC(C(C)C)C(=O)N3CCCC3C(=O)N(C)CC(=O)N(C)C(C(C)C)C(=O)OC2C)c(N)c1=O (stereo unspecified) (I: TVP[Sar][NMeV] / II: TVP[Sar][NMeV]; ester I:1-I:C, II:1-II:C; linker I:N-II:N via Actinocin(9to1); configuration not given here)",Potency,[9],0.114 µM (active)
same,Potency,[5],inactive
CCCCC(=O)O[C@]1(C(=O)CO)[C@@H](C)C[C@H]2[C@@H]3CCC4=CC(=O)C=C[C@]4(C)[C@@]3(F)[C@@H](O)C[C@@]21C,Potency,[9],inactive
same,Potency,[2],inactive
same,outcome,[3],inactive
same,outcome,[4],inactive
same,Potency,[5],inactive
same,outcome,[6],inactive
same,outcome,[7],inactive
same,Potency,[11],15.5 µM (active)
O=C(Nc1cccc(Nc2ncc(Br)c(NCCc3cnc[nH]3)n2)c1)N1CCCC1,Potency,[9],5.87 µM (active)
same,Potency,[5],inactive
same,outcome,[6],inactive
COc1cc(OC)c(NC(=O)Nc2cc(C)on2)cc1Cl,Potency,[9],inactive
same,Potency,[5],inactive
same,outcome,[6],inactive
CN(CC(=O)N(Cc1ccc(C2CCCCC2)cc1)c1ccc(C(=O)O)c(O)c1)S(=O)(=O)c1c(F)c(F)c(F)c(F)c1F,Potency,[9],inactive
same,Potency,[5],inactive
same,outcome,[6],inactive
CC[C@@]1([C@@H]2O[C@@H]([C@H]3O[C@@](O)(CO)[C@H](C)C[C@H]3C)C[C@H]2C)CC[C@H]([C@]2(C)CC[C@]3(C[C@H](O)[C@@H](C)[C@@H]([C@@H](C)[C@@H](OC)[C@H](C)C(=O)O)O3)O2)O1,Potency,[9],inactive
same,Potency,[5],inactive
same,outcome,[6],inactive
C[C@H](NC(=O)Cc1cc(F)cc(F)c1)C(=O)N[C@H](C(=O)OC(C)(C)C)c1ccccc1,Potency,[9],inactive
same,Potency,[5],inactive
same,outcome,[6],inactive
COc1cc(C[C@@H](CO)[C@H](CO)Cc2ccc(O)c(OC)c2)ccc1O,Potency,[9],inactive
same,Potency,[5],inactive
same,outcome,[6],inactive
Cn1cc(C[C@@H](N)C(=O)O)c2ccccc21,"activity change, negative = inhibition",[9],-7.72% [at 8.44 µM]
same,Potency,[5],inactive
same,outcome,[6],inactive
C[C@@H]1CC[C@@]2(OC1)OC1CC3C4CC=C5CC(O)CCC5(C)C4CCC3(C)C1[C@@H]2C (stereo partly specified),Potency,[9],inactive
same,Potency,[5],inactive
same,outcome,[6],inactive
CC(C)C[C@H](NC(=O)[C@@H](NC(=O)c1cccc(-c2ccccc2)n1)[C@@H](C)O)B(O)O,Potency,[9],0.0641 µM (active)
same,Potency,[5],inactive
same,outcome,[6],inactive
CC(Oc1ccc(O)cc1)(P(=O)(O)O)P(=O)(O)O,Potency,[9],inactive
same,Potency,[5],inactive
same,outcome,[6],inactive
C[C@H](CCC(=O)O)[C@H]1CCC2C3C[C@H](O)[C@@H]4C[C@H](O)CC[C@]4(C)C3CC[C@@]21C (stereo partly specified),Potency,[9],inactive
same,Potency,[5],inactive
same,outcome,[6],inactive
Cn1cnc(=N)c2[nH]cnc21,Potency,[9],inactive
same,Potency,[5],inactive
same,outcome,[6],inactive
O=C(O)CCCCCC(=O)NN=C1CCCC1,Potency,[9],inactive
same,Potency,[5],inactive
same,outcome,[6],inactive
Oc1ccc(-c2ccc(-c3cc(Nc4cccc(CNC5CC5)c4)n[nH]3)cc2)c(O)c1,Potency,[9],5.87 µM (active)
same,Potency,[5],inactive
same,outcome,[6],inactive
Nc1nc2c(c(=O)[nH]1)N(C=O)[C@H](CNc1ccc(C(=O)N[C@@H](CCC(=O)O)C(=O)O)cc1)CN2,Potency,[9],inactive
same,Potency,[5],inactive
same,outcome,[6],inactive
O=C(c1ccc(F)cc1)N1CCC[C@H](c2nc(-c3ccc(F)cc3)no2)C1,Potency,[9],inactive
same,Potency,[5],inactive
same,outcome,[6],inactive
CCCCCCCCCCCCc1ccc(S(=O)(=O)Nc2nncs2)cc1,Potency,[9],inactive
same,Potency,[5],inactive
same,outcome,[6],inactive
CC(C)C[C@@H](C=O)NC(=O)[C@H](CC(C)C)NC(=O)[C@H](CC(C)C)NC(=O)OCc1ccccc1 (Cbz-Leu-Leu-Leu-aldehyde),Potency,[9],2.08 µM (active)
same,Potency,[5],inactive
same,outcome,[6],inactive
C[N+](C)([O-])CCNc1ccc(NCC[N+](C)(C)[O-])c2c1C(=O)c1c(O)ccc(O)c1C2=O,Potency,[9],inactive
same,Potency,[5],inactive
same,outcome,[6],inactive
CC(=O)O[C@H]1C[C@@H]2CC[C@H]3[C@H]4C[C@H]([N+]5(C)CCCCC5)[C@@H](OC(C)=O)[C@@]4(C)CC[C@@H]3[C@@]2(C)C[C@H]1[N+]1(C)CCCCC1,Potency,[9],inactive
same,Potency,[5],inactive
same,outcome,[6],inactive
COc1ccc(Nc2nccc(NCCO)n2)cc1,Potency,[9],inactive
same,Potency,[5],inactive
same,outcome,[6],inactive
COc1ccc([C@@H]2CNC(=O)C2)cc1OC1CCCC1,Potency,[9],inactive
same,Potency,[5],inactive
same,outcome,[6],inactive
CC(=O)OC[C@@H]1O[C@@H](n2ccc(=O)[nH]c2=O)[C@H](OC(C)=O)[C@H]1OC(C)=O,Potency,[9],inactive
same,Potency,[5],inactive
same,outcome,[6],inactive
c1coc(CNc2ncnc3nc[nH]c23)c1,Potency,[9],inactive
same,Potency,[5],inactive
same,outcome,[6],inactive
